Each structure is given as a SMILES string. Compounds without any hit were thinned out: in the full panel of roughly 83,000, 20% have a hit.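 For each line, cells grew in 96-well plates with the test compound present at a single concentration for 48 hours.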 Active and inactive are the calls of the source. How the source made its calls: active means growth percent below 10; inactive means the rest.

This test has as its system SN12C renal. The experiment in a line: NCI-60 one-dose screen, 48 h (100 = growth as untreated, 0 = no growth, -100 = all killed). As to conditions: 10 µM unless noted.
For the compound `COc1ccc(-c2cc(Cc3cccs3)c(=O)n(Cn3cncn3)n2)cc1`, the growth was 93.1% (inactive).

Consider `CC1=CSC2=NCCN12`, for which the growth is 99.5% (inactive).

With `Cc1ccc(NC(=O)Nc2ccc(-c3cccnc3)cc2N2CCC(CO)CC2)cc1`, the growth is 41% (inactive).

`COc1ccc2c(c1)C(=O)c1c-2c(OCCCN(C)C)nc2cc(Br)ccc12`: the growth is 62.2% (inactive).

As for `CCC(CC)NCCCCCNc1cc(OC)cc2cccnc12`, the growth is 87.2% (inactive).

`COc1cc(C2C=C(c3ccc(C)cc3)Nc3nc(SC)[nH]c(=O)c32)ccc1Oc1ccnc2cc(Cl)ccc12` (configuration not stated): the growth was 67% (inactive).

With `O=c1[nH]c(=O)n(C2CC(O)C(CO)O2)cc1C(F)(F)F` (configuration not stated), the growth is 28.6% (inactive).

In the case of `Nc1nc(Cl)c2[nH]cnc2n1`, the growth was 92.4% (inactive).

With `OC(CCC(O)(c1ccccc1)c1ccccc1)(c1ccccc1)c1ccccc1`, the growth was 88% (inactive).

As for `C[C@]12C[C@H](O)[C@H]3[C@@H](CCC4=CC(=O)CC[C@@]43C)[C@@H]1CC[C@@H]2C(=O)CO`, the growth was 79.9% (inactive).

As for `COC(=O)[C@]12CC[C@@H](C)[C@H](C)[C@@H]1C1=CC[C@@H]3[C@@]4(C)C=C(O)C(=O)[C@@]5(C)COC(=C54)C[C@@]3(C)[C@]1(C)CC2`, the growth was -29.9% (active).

In the case of `C=C(C)[C@@H]1C/C=C(/C=O)CC[C@@H]2O[C@@]2(C)CC/C=C(\C)CC1`, the growth is 116% (inactive).

Consider `CCCOc1ccc2c(c1)CC[C@@H]1[C@@H]2CC[C@@]2(C)[C@H]1CC[C@]2(C)O`, for which the growth is 82.7% (inactive).

On to `C/C(=N\N1CC(=O)NC1=O)c1ccc([N+](=O)[O-])o1`, for which the growth is 102% (inactive).

`CCC1=C(c2ccc(OC)cc2)C(C)(C)Oc2cc(O)c(CN3CCCC3)cc21`: the growth was 77.8% (inactive).

Consider `COc1ccc(Cn2cc3c(c2-c2ccccc2)CCc2cncnc2-3)cc1`, for which the growth is 62.7% (inactive).

Take `CCC(CCC(C)C1CCC2C3CC=C4CC(O)CCC4(C)C3CCC12C)C(C)C` (configuration not stated) (tested in a mixture with another compound): the growth is 84.4% (inactive).

For the compound `COc1cc(OC)c2sc(-c3ccc(-n4cncc4-c4ccc(N)cc4)cc3)nc2c1`, the growth is 76.1% (inactive).

With `CCn1c2c(c3ccccc31)SC1c3cccn3CCN1C2=S` (configuration not stated), the growth is 98.3% (inactive).

On to `COc1ccc(CCN2CCCN3C2=Nc2ccccc2S3(=O)=O)cc1`, for which the growth was 53.7% (inactive).

As to `O=C(Nc1ncc([N+](=O)[O-])s1)c1cccc([N+](=O)[O-])c1`, the growth is 51.1% (inactive).

Regarding `N#Cc1cnc2cc(OC[C@H](O)CO)c(NC(=O)CC3CSSC3)cc2c1Nc1ccc(OCc2cccc(F)c2)c(Cl)c1`, the growth was -65.7% (active).

For the compound `O=C(CSCC(=O)N/N=C/c1ccccc1O)N/N=C\c1ccccc1O`, the growth was 29% (inactive).

As for `CC(C)(C)c1ccc(S(=O)(=O)O)s1`, the growth was 97.7% (inactive).

With `CSC1=Nc2c(c(C)c(-c3ccccc3)n2CCCN2CCCCC2)C2=NC(=O)C[C@H](C)N12`, the growth is 45.5% (inactive).

In the case of `CC(=O)Oc1ccc(C23c4ccccc4C2(OC(C)=O)c2cc(OC(C)=O)ccc23)cc1` (configuration not stated), the growth is 81.7% (inactive).

Consider `COc1ccc2c(c1)C(=O)c1c-2c(OCCN(C)C)nc2cc(OC)ccc12`, for which the growth was 22.6% (inactive).

In the case of `O=C1NCN(CCO)CN1`, the growth is 96.5% (inactive).

In the case of `CC(=O)NCCSC(=O)C(=O)SCCNC(C)=O`, the growth is 99.4% (inactive).

In the case of `CCc1[nH]nc(-c2ccc(OC)cc2)c1-c1ccccc1OCCN(CC)CC`, the growth was 96.5% (inactive).

With `Cc1cc(NC(=O)Nc2cccc3ccccc23)no1`, the growth is 109% (inactive).

Regarding `NC(=O)c1ccccc1NC(=O)c1ccccc1Cl`, the growth is 101% (inactive).

On to `CCCCCCCC/C=C\CCCCCCCCOc1ccccc1CC(=O)NCC[N+]1(C)CCCC1`, for which the growth was 49.5% (inactive).

With `c1ccc(-n2nnnc2-c2cccc3ccccc23)cc1`, the growth was 39.9% (inactive).

As for `O=C1c2ccccc2C(=O)c2c1cccc2-n1nnc2ccccc21`, the growth is 106% (inactive).

As to `CCC(O)C(C)(C)C` (configuration not stated), the growth is 101% (inactive).

In the case of `Clc1ccc([C@@H]2C[C@@H]3Cc4cc(Br)c5ccccc5c4N2O3)c(Cl)c1`, the growth is 96.8% (inactive).

Source of the values: PubChem BioAssay (NCI).
